{"source": "PubChem BioAssay (NCATS)", "note": "Inconclusive results are not listed. A number with no mark means an inactive call. The source made the active and inactive calls. Calls come from the whole dose curve; as a rule, active = well fitted inhibition curve with a large enough effect; inconclusive = small, poorly fitted or top-dose-only effect; inactive = flat fitted curve, though single readings scatter.", "data": [{"system": "PAD", "assay": "qHTS profiling for inhibitors of Plasmodium falciparum proliferation (AID 504749); note: nearly all actives have a fitted effect of over 60% in size; note: potency is the fitted concentration of half-maximal effect;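 for activity, negative = inhibition: 0% = DMSO vehicle and full inhibition = artemisinin control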", "details": "P. falciparum in erythrocytes, SYBR Green DNA, 72 h; series mostly up to 28.7 µM; activity, negative = inhibition: at the top concentration", "how_it_was_run": "(§1)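 Readout was DNA-dye fluorescence from lysed cultures, ex 485/em 535 nm. Parasitized red cells had grown 72 h with compound; data scaled between 0.29 uM artemisinin and DMSO wells and corrected using vehicle-only plates.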", "values": [{"compound": "COc1ccc(CCN(C)CCCC(C#N)(c2ccc(OC)c(OC)c2)C(C)C)cc1OC", "note": "(configuration not stated)", "activity, negative = inhibition": "10.2%"}, {"compound": "CCC1(c2ccccc2)C(=O)NCNC1=O", "activity, negative = inhibition": "1.02%"}, {"compound": "O=C(Nc1ccc([N+](=O)[O-])cc1Cl)c1cc(Cl)ccc1O", "Potency": "0.631 µM (active)"}, {"compound": "NC12CC3CC(CC(C3)C1)C2", "activity, negative = inhibition": "14.2%"}, {"compound": "CCCCc1oc2ccccc2c1C(=O)c1cc(I)c(OCCN(CC)CC)c(I)c1", "Potency": "6.31 µM (active)"}, {"compound": "OCCN1CCN(CCCN2c3ccccc3Sc3ccc(C(F)(F)F)cc32)CC1", "Potency": "7.94 µM (active)"}, {"compound": "Cc1cc(C(C)(C)C)cc(C)c1CC1=NCCN1", "activity, negative = inhibition": "-11.3% [at 12.8 µM]"}, {"compound": "CC(CCc1ccc(O)cc1)NCCc1ccc(O)c(O)c1", "note": "(configuration not stated)", "activity, negative = inhibition": "17.8%"}, {"compound": "CC(COc1ccccc1)N(CCCl)Cc1ccccc1", "note": "(configuration not stated)", "activity, negative = inhibition": "-16.3%"}, {"compound": "Clc1ccc(C(c2ccccc2Cl)C(Cl)Cl)cc1", "note": "(configuration not stated)", "activity, negative = inhibition": "-2.71%"}, {"compound": "COc1cc2c(c(OC)c1OC)-c1ccc(OC)c(=O)cc1[C@@H](NC(C)=O)CC2", "activity, negative = inhibition": "-2.41%"}, {"compound": "CN(C)CCOC(c1ccccc1)c1ccccc1", "activity, negative = inhibition": "16.5%"}, {"compound": "Cc1cn([C@H]2C[C@H](N=[N+]=[N-])[C@@H](CO)O2)c(=O)[nH]c1=O", "activity, negative = inhibition": "6.73%"}, {"compound": "CC#C[C@]1(O)CC[C@H]2[C@@H]3CCC4=CC(=O)CCC4=C3[C@@H](c3ccc(N(C)C)cc3)C[C@@]21C", "Potency": "10 µM (active)"}, {"compound": "CCOC(=O)Nc1ccc(NCc2ccc(F)cc2)nc1N", "Potency": "10 µM (active)"}, {"compound": "CCOC(=O)c1ncn2c1CN(C)C(=O)c1cc(F)ccc1-2", "activity, negative = inhibition": "10.1%"}, {"compound": "CNCCCC12CCC(c3ccccc31)c1ccccc12", "activity, negative = inhibition": "-14.2%"}, {"compound": "CN1CCC(=C2c3ccccc3C=Cc3ccccc32)CC1", "activity, negative = inhibition": "6.21%"}, {"compound": "O=C1c2c(O)ccc(O)c2C(=O)c2c(NCCNCCO)ccc(NCCNCCO)c21", "Potency": "2 µM (active)"}, {"compound": "CC1(CN2CCC(n3c(=O)[nH]c4ccccc43)CC2)OCc2ccccc2-n2cccc21", "note": "(configuration not stated)", "Potency": "8.91 µM (active)"}, {"compound": "COc1ccccc1N1CCN(CC(O)COc2cccc3ccccc23)CC1", "note": "(configuration not stated)", "activity, negative = inhibition": "-27.9%"}, {"compound": "CN1CCN2c3ccccc3Cc3ccccc3C2C1", "note": "(configuration not stated)", "activity, negative = inhibition": "17.3%"}, {"compound": "COc1ccccc1OCC(O)CN1CCN(CC(=O)Nc2c(C)cccc2C)CC1", "note": "(configuration not stated)", "activity, negative = inhibition": "3.59%"}]}, {"system": "PC15", "assay": "qHTS profiling for inhibitors of Plasmodium falciparum proliferation (AID 504749)", "details": "P. falciparum in erythrocytes, SYBR Green DNA, 72 h; series mostly up to 28.7 µM; activity, negative = inhibition: at the top concentration", "how_it_was_run": "as §1", "values": [{"compound": "COc1ccc(CCN(C)CCCC(C#N)(c2ccc(OC)c(OC)c2)C(C)C)cc1OC", "note": "(configuration not stated)", "activity, negative = inhibition": "0.813%"}, {"compound": "Nc1c2c(nc3ccccc13)CCCC2", "Potency": "12.6 µM (active)"}, {"compound": "CCC1(c2ccccc2)C(=O)NCNC1=O", "activity, negative = inhibition": "4.46%"}, {"compound": "CCCCc1oc2ccccc2c1C(=O)c1cc(I)c(OCCN(CC)CC)c(I)c1", "Potency": "11.2 µM (active)"}, {"compound": "OCCN1CCN(CCCN2c3ccccc3Sc3ccc(C(F)(F)F)cc32)CC1", "Potency": "11.2 µM (active)"}, {"compound": "Cc1cc(C(C)(C)C)cc(C)c1CC1=NCCN1", "activity, negative = inhibition": "-12.4% [at 12.8 µM]"}, {"compound": "CC(COc1ccccc1)N(CCCl)Cc1ccccc1", "note": "(configuration not stated)", "activity, negative = inhibition": "-12.5%"}, {"compound": "Clc1ccc(C(c2ccccc2Cl)C(Cl)Cl)cc1", "note": "(configuration not stated)", "activity, negative = inhibition": "0.135%"}, {"compound": "COc1cc2c(c(OC)c1OC)-c1ccc(OC)c(=O)cc1[C@@H](NC(C)=O)CC2", "activity, negative = inhibition": "-14.1%"}, {"compound": "Cn1c(=O)c2[nH]cnc2n(C)c1=O", "activity, negative = inhibition": "8.2%"}, {"compound": "Cc1cn([C@H]2C[C@H](N=[N+]=[N-])[C@@H](CO)O2)c(=O)[nH]c1=O", "activity, negative = inhibition": "8.4%"}, {"compound": "CC#C[C@]1(O)CC[C@H]2[C@@H]3CCC4=CC(=O)CCC4=C3[C@@H](c3ccc(N(C)C)cc3)C[C@@]21C", "Potency": "12.6 µM (active)"}, {"compound": "CCOC(=O)c1ncn2c1CN(C)C(=O)c1cc(F)ccc1-2", "activity, negative = inhibition": "12.6%"}, {"compound": "CN1CCC(=C2c3ccccc3C=Cc3ccccc32)CC1", "activity, negative = inhibition": "3.02%"}, {"compound": "CC1(CN2CCC(n3c(=O)[nH]c4ccccc43)CC2)OCc2ccccc2-n2cccc21", "note": "(configuration not stated)", "Potency": "7.94 µM (active)"}, {"compound": "COc1ccccc1N1CCN(CC(O)COc2cccc3ccccc23)CC1", "note": "(configuration not stated)", "activity, negative = inhibition": "-11.7%"}, {"compound": "CN1CCN2c3ccccc3Cc3ccccc3C2C1", "note": "(configuration not stated)", "activity, negative = inhibition": "2.59%"}, {"compound": "CN(Cc1cnc2nc(N)nc(N)c2n1)c1ccc(C(=O)N[C@@H](CCC(=O)O)C(=O)O)cc1", "Potency": "0.224 µM (active)"}, {"compound": "COc1ccccc1OCC(O)CN1CCN(CC(=O)Nc2c(C)cccc2C)CC1", "note": "(configuration not stated)", "activity, negative = inhibition": "4.67%"}]}]}
